Test results from publication PMC4336329 (PLoS ONE, 2015).
Screen size: about 310,000 compounds; about 14,000 (4.5%) showed an effect of 50% or more. Effects have a minus sign here. What follows is part of a selection rich in strong results, with near analogues and random picks from the rest.

The compounds below were run against human ether-à-go-go-related gene (hERG) potassium channel (human, UniProt Q12809) (assay: primary screen, population patch clamp on CHO cells stably expressing hERG; higher = less effect of the substance).
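Also: peak tail current of the secondary pulse compared with the same well before compound.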

Sequence of human ether-à-go-go-related gene (hERG) potassium channel (Q12809 whole entry, looked up): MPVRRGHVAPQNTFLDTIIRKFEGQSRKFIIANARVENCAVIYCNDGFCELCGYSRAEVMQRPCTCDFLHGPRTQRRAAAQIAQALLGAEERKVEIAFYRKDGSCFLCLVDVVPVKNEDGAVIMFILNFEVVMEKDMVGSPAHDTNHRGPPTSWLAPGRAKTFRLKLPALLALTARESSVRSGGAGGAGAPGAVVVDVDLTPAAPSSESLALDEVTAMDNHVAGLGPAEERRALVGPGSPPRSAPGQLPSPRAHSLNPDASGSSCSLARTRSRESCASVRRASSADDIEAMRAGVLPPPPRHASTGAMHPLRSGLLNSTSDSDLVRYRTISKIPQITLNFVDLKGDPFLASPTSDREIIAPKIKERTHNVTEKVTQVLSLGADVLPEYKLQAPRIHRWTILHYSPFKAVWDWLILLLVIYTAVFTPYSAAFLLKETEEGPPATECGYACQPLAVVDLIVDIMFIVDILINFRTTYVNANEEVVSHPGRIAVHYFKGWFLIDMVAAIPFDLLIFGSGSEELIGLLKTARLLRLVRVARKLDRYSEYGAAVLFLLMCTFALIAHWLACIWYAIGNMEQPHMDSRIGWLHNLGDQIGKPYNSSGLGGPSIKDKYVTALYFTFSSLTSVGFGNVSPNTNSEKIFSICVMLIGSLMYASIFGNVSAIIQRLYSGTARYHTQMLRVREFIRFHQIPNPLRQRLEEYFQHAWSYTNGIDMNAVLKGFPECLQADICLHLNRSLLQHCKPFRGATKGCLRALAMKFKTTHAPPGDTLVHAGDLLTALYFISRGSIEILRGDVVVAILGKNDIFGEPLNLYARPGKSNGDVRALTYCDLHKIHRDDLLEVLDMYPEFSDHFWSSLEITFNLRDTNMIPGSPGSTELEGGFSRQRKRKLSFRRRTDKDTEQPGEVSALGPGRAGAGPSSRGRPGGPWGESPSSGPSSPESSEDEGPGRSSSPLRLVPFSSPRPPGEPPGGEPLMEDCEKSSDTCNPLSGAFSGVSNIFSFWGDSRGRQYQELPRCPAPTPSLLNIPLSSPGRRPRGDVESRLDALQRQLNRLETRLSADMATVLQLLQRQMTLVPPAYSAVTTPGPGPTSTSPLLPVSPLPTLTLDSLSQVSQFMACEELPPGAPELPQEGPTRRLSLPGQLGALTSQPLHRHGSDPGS

| Compound | hERG current change (%, negative = inhibition) at 10uM |
| --- | --- |
| Cc1cc(Nc2cccc(F)c2)n2c(n1)nc1ccccc12 | 3.44% |
| CCCC(=O)Nc1ccc2nc(SCC(=O)N3CCCC3)sc2c1 | 2.52% |
| O=C(Nc1cccc(F)c1)c1cccnc1 | 3.96% |
| COc1ccc(OCC(=O)N2CCCC(CO)(CCOc3ccccc3)C2)cc1 (stereo not drawn) | -46.8% |
| Cc1ccc(C)c(N2CCN(CCN3CCCCC3)CC2)c1.Cl | -3.6% |
| CCCc1nc2sc3ccccc3c(=O)c2c(=O)n1CCOC | 9.8% |
| CC1(C)CC(NC(=O)c2cccc(S(=O)(=O)N(Cc3ccccc3)c3ccccc3)c2)CC(C)(C)N1 | -45.3% |
| Cc1ccc(S(=O)(=O)NCCC(=O)N2CCN(c3cccc(Cl)c3)CC2)cc1C | 4.35% |
| COc1ccc(C(=O)C[n+]2cc(-c3ccc(OC)cc3)n3c2CCCC3)cc1.[Br-] | -10.1% |
| Cc1cc(Nc2c(C)n(C)n(-c3ccccc3)c2=O)n2c(nc3ccccc32)c1C#N | -73.6% |
| CCOc1ccccc1CN1CCNC(=O)C1CC(=O)NCc1nccn1CC (stereo not drawn) | 18.8% |
| O=C(c1ccccc1)c1ccc(OC(=O)N2CCCC2)cc1 | -11% |
| COc1ccccc1-c1cc(-c2ccc(O)cc2)nc(N)c1C#N | 13.9% |
| COc1ccc(CCC(=O)N(c2nnc(-c3cccnc3)s2)C(C)C)cc1.Cl | -49.6% |
| Nc1ccc(-c2nc3ccc(N)cc3[nH]2)cc1 | 7.85% |
| CN(C)C(CNC(C(=O)Nc1ccc([N+](=O)[O-])cc1Br)c1ccccc1)c1ccccc1 (stereo not drawn) | -66.5% |
| O=C(NCCN1CCOCC1)c1cc(Sc2ccc(F)cc2F)nc2ccccc12 | -42.8% |
| O=C(COc1cc(Cl)c(Cl)cc1Cl)N1CCN(c2ccccn2)CC1 | 16% |
| COc1cc(NC(=O)Cn2cnc(S(=O)(=O)N3CCCCC3)c2)cc(OC)c1OC | 14.9% |
| C/C(=N/Nc1nc(C)cc(C)n1)c1ccc(Br)cc1 | -14.9% |
| Cn1cccc1-c1nc2ccc([N+](=O)[O-])cc2[nH]1 | 4.4% |

| Compound | hERG current change (%, negative = inhibition) at 10uM |
| --- | --- |
| CC(=O)Nc1ccc(CN2CCCC(CO)(Cc3cccc(Cl)c3)C2)cc1 (stereo not drawn) | -39.2% |
| Cc1n[nH]c(=O)c2c(NC(=O)CSc3nc4ccccc4c(=O)n3C(C)C)oc(C)c12 | -27% |
| COC(=O)c1c(NC(=O)C2CCCO2)sc2c1CCC2 (stereo not drawn) | -3.4% |
| CCc1nnc(NC(=O)CSc2nc3cc(OC)c(OC)cc3cc2C)s1 | 5.07% |
| O=C(CCC(=O)c1ccc(F)cc1)OCc1nnc(-c2ccc([N+](=O)[O-])cc2)o1 | -47% |
| Cc1ccc(/C=N/N2CCN(C3c4ccccc4-c4ccccc43)CC2)s1 | 0.486% |
| CCn1c(SCC(=O)Nc2ccccc2C(=O)OC)nnc1-c1cccc(C)c1 | -36.2% |
| Cc1cccc(OC(C)C(=O)Nc2ccccc2C(=O)N2CCCCC2)c1 (stereo not drawn) | -0.472% |
| Cc1ccc(S(=O)(=O)N2CCN(C)CC2)cc1C(=O)NC1CCCCC1 | -19.5% |
| Cc1cccc(N(CC(=O)N2CCOCC2)S(C)(=O)=O)c1 | 6.69% |
| CCn1c(=O)c(C(=O)NCc2cccnc2)c(O)c2ccccc21 | -56.4% |
| CN(C)S(=O)(=O)Oc1ccc(Cl)cc1C(=O)Nc1ccc(F)cc1F | -3.01% |
| CCOC(=O)N1CCC(N2CCN(c3cc(C)ccc3C)CC2)CC1 | -51.2% |
| CCOCCCNC(=O)CCC(=O)NNc1nc2ccccc2c2nc(-c3ccccc3)nn12 | -47.5% |
| CCc1nc(SCC(=O)N2CCN(C(=O)c3ccco3)CC2)c2c3c(sc2n1)CCCC3 | -46% |
| O=C(CN1C(=O)NC2(CCCCC2)C1=O)N1CCN(S(=O)(=O)c2ccc(F)cc2)CC1 | 4.02% |
| COCCC(=O)N1CCC(n2nccc2NC(=O)c2ccccc2C)CC1 | 12.6% |
| COC(=O)C1=C(N)Oc2cc(C)n(C)c(=O)c2C1c1ccc(Cl)cc1 (stereo not drawn) | 6.7% |
| CCC(C)(C)C1CCc2c(sc(NC(=O)c3ccoc3C)c2C(N)=O)C1 (stereo not drawn) | 17.8% |
| O=C1C2(CCC13COC(c1ccc(O)cc1)OC3)COC(c1ccc(O)cc1)OC2 (stereo not drawn) | -2.43% |
| CCc1c(C)[nH]c2nc3ccccc3n2c1=O | 4.86% |

| Compound | hERG current change (%, negative = inhibition) at 10uM |
| --- | --- |
| CCOc1cc2c(cc1OCC)-n1cccc1C(c1ccc(OC(F)F)cc1)NC2.Cl (stereo not drawn) | -65.3% |
| CC(=O)NC1CC2CCCC(C1)N2C(=O)Nc1ccc(Cl)c(C(F)(F)F)c1 (stereo not drawn) | -3.34% |
| CCCNC(=O)c1ccc(N2CCC3(CC2)CC(c2ccccc2)=NO3)c([N+](=O)[O-])c1 | -53% |
| OCCC#Cc1ccc(CN2CCN(CCc3ccccc3)C(CCO)C2)cc1 (stereo not drawn) | -20.7% |
| CSc1ccccc1C(=O)C1CCCN(Cc2ccccn2)C1 (stereo not drawn) | -12.6% |
| Cc1ccc(-n2cnc3scc(-c4cccs4)c3c2=O)cc1 | 3.67% |
| Cn1ncc(Cl)c(Oc2ccc(C(C)(C)C)cc2)c1=O | -26% |
| COc1ccccc1N1CCN(C(=O)c2cc(=O)c3cc(C)cc(C)c3o2)CC1 | -27.3% |
| CCOc1ccc2oc(C(=O)N3CCN(c4ccccn4)CC3)c(C)c2c1 | -34.3% |
| Cc1nc(N)c(C#N)c(-c2ccccc2)c1C | -10.4% |
| CN(C)c1ccc(CNC(=O)CCNS(=O)(=O)c2cc(Br)cnc2N)cc1 | 12% |
| COc1ccc(C(=O)Nc2ccc(NC(=O)c3cccs3)cc2)cc1Cl | 27.5% |
| CCOC(=O)CSC1=NC(=O)/C(=C\c2ccc(OC(C)=O)cc2)S1 | 13.1% |
| COc1cc(S(=O)(=O)N(Cc2cccnc2)Cc2ccco2)ccc1-n1cnnn1 | -52.3% |
| O=[N+]([O-])c1ccc(N2CCCCC2)c2ncccc12 | -23.7% |
| CCCC/C(O)=C1\C(=O)CC(C)(C)CC1=NCCCCCC(=O)O | 7.59% |
| CCOC(=O)N1CCN(c2c(N3CCN(c4cc(C)ccc4C)CC3)c(=O)c2=O)CC1 | -15.1% |
| O=C(c1ccc2c(c1)OCCO2)C1CCN(C(=O)c2ccc(F)cc2)CC1 | -13% |
| Cc1cc(C(=O)N2CCCC(N3CCN(c4ccccc4C)CC3)C2)n(C)n1 (stereo not drawn) | -88.8% |
| O=C(CSc1nccn1Cc1ccccc1)Nc1ccccc1 | 12.4% |
| COC(=O)c1cc(S(=O)(=O)N2CCN(c3ccccc3)CC2)c[nH]1 | 7.6% |

| Compound | hERG current change (%, negative = inhibition) at 10uM |
| --- | --- |
| COc1ccc([N+](=O)[O-])cc1N(CC(O)CN1CCCCC1)S(=O)(=O)c1ccc(C)cc1 (stereo not drawn) | -42.7% |
| CCCCn1c(O)c(C(CC)=NCCN2CCOCC2)c(=O)[nH]c1=O | -15.3% |
| COc1ccc2c(c1)C(NC(C)=O)C(=O)N2C (stereo not drawn) | -5.38% |
| COc1cccc(N2CCN(C(=S)Nc3ccc(F)cc3)CC2)c1 | 16.1% |
| Cc1ccccc1NC(=O)Cc1nc(-c2ccc3ccccc3c2)cs1 | 6.09% |
| CCc1nccn1CCC(=O)N1CCc2c([nH]c3ccccc23)C1CC(C)C (stereo not drawn) | -53.9% |
| Cc1ccc2c(c1)cc(CN(CCc1ccccc1)C(=O)N1CCOCC1)c1nnnn12 | -61.3% |
| CCOC(=O)N1CCN(C(=O)c2cccn3c(=O)c4cc(Cl)ccc4nc23)CC1 | -65.7% |
| COc1ccc(C(=O)CN(C(=O)c2ccc(Cl)cc2)N2C(=O)C3CCCCC3C2=O)cc1 (stereo not drawn) | -6.63% |
| CC(=O)c1cccc(CN2CCCC(C(=O)c3ccc4c(c3)OCO4)C2)c1 (stereo not drawn) | -64.9% |
| CCOC(=O)n1n[n+]([O-])c2ccccc21 | 35.5% |
| CCc1nnc(NC(=O)CSc2nnc(-c3cccnc3)n2CCc2ccccc2)s1 | -2.07% |
| O=C(c1ccc2c(c1)OCO2)C1CCCN(Cc2cccc(C(F)(F)F)c2)C1 (stereo not drawn) | -20.5% |
| COc1ccc(CNCCNC(=O)c2nonc2N)cc1OC.Cl | -24.8% |
| CNC(=O)CCn1nc(-c2ccc(C)cc2)c2ccccc2c1=O | -8.28% |
| COc1ccc(NS(=O)(=O)c2cnc[nH]2)cc1 | 17.4% |
| CCOc1cc(C(=O)OCC(=O)Nc2cc(C)on2)cc(OCC)c1OCC | 2.29% |
| COc1ccc(N2CCN(CC(O)COc3ccc([N+](=O)[O-])cc3)CC2)cc1.Cl (stereo not drawn) | -62.5% |
| C/C=C(\C)CN1CCC(Oc2cc(C(=O)NC3CC3)ccc2OC)CC1 | -64.5% |
| CCC(O)C1CCN(Cc2cn(-c3ccc(OC)cc3)nc2-c2cccc(F)c2)CC1 (stereo not drawn) | -75.3% |
| CCOc1cc(/C=C2/C(=N)N3N=C(C)SC3=NC2=O)ccc1OS(=O)(=O)c1ccc(C)cc1 | 0.16% |
